Results from PubChem BioAssay (NCI).
About 83,000 compounds went through this panel and 20% of them were active in at least one assay; those are over-represented in the sample as a whole.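 Compound tested at a single concentration for 48 hours in 96-well plates; a percent growth value below 10 was scored as active.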 Unmarked numbers belong to inactive results. The source made the active and inactive calls.

Tested on: MDA-MB-468 breast
Assay: NCI-60 one-dose screen, 48 h (100 = growth as untreated, 0 = no growth, -100 = all killed)
Conditions: 10 µM

Row | SMILES | growth
1 | CCOC(=O)N/C(=C1/OCCN1C)[P+](c1ccccc1)(c1ccccc1)c1ccccc1 | -11.4% (active)
2 | COc1cccc(-c2ccc(/C=N/NC(=O)c3[nH]c4ccc(Br)cc4c3-c3ccccc3)o2)c1 | -2.92% (active)
3 | Cn1cc(/C=N/Nc2cccc(Cl)n2)c2ccccc21 | -1.15% (active)
4 | O=C(CNc1nc(-c2ccccc2)cs1)Nc1ccc(Cl)cc1[N+](=O)[O-] | -34.9% (active)
5 | CCCCCCCCCCCCCCCCCCCC(=O)NCCc1c[nH]c2ccc(OC(=O)CCCC(=O)OCCOOCCOOCCOOCCOOCCOOCCOOCCOOCCOOCCOOCCOOCCOOCCOC)cc12 | 85.6%
6 | COC[C@@H](CC(C)C)N=C1N/C(=C\c2ccc3ncsc3c2)C(=O)N1C | -5.24% (active)
7 | COc1ccccc1[C@H]1C(C(=O)c2ccc(O)cc2)C2(N[C@@H]1c1ccccc1)C(=O)Nc1ccc(Br)cc12 (stereo not given in full) | -42.9% (active)
8 | COc1ccc(C(=O)Nc2ccc(-c3ccc4c(c3)NC(=O)/C4=C\c3ccc[nH]3)cc2)cc1 | -70% (active)
9 | O=C(Nc1ccncc1)c1ccc(-n2c(=O)[nH]c3ccccc3c2=O)cc1 | 69.6%
10 | O=C(NO)c1ccc(-c2nc3ccc4[nH]ncc4c3c3c2CCCC3)cc1 | -90.3% (active)
